This is part of a sample that, as a whole, favours compounds with a hit. Of some 83,000 tested, about 20% had one in any assay.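 Interpretation: 100, growth as untreated; towards 0, rising growth inhibition; 0, no net growth; 0 to -100, cell death. Compounds scoring below 10 were considered active.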 Activity calls are given as the source filed them.
Experiments:
Experiment in all cases: NCI-60 one-dose screen, 48 h (100 = growth as untreated, 0 = no growth, -100 = all killed)
Details in all cases: 10 µM unless noted
HCT-15 colon = test system: HCT-15 colon
HT29 colon = test system: HT29 colon
SNB-75 CNS = test system: SNB-75 CNS
SNB-19 CNS = test system: SNB-19 CNS
PC-3 prostate = test system: PC-3 prostate
SK-MEL-5 melanoma = test system: SK-MEL-5 melanoma
UACC-62 melanoma = test system: UACC-62 melanoma
LOX IMVI melanoma = test system: LOX IMVI melanoma
SK-MEL-28 melanoma = test system: SK-MEL-28 melanoma
U251 CNS = test system: U251 CNS

Measured: growth

CNCCNc1nc2ccccc2c2c(=O)c3cc(F)ccc3oc12
inactive: HCT-15 colon 49.1% | HT29 colon 24.5% | SNB-75 CNS 56.8% | SNB-19 CNS 57.9% | PC-3 prostate 46.9% | SK-MEL-5 melanoma 73.3% | UACC-62 melanoma 85% | LOX IMVI melanoma 44.6% | SK-MEL-28 melanoma 84.5%

CCN(CC)CCOc1ccc(/C(=C(\C)c2ccc(OC)c(F)c2)c2ccc(Cl)cc2)cc1
inactive: SNB-19 CNS 91.8%

Fc1ccc(Nc2ccc3cc(OCCCN4CCOCC4)ccc3n2)cc1F
inactive: HCT-15 colon 28.7% | SNB-19 CNS 64.9% | U251 CNS 41.7% | PC-3 prostate 45.2% | SK-MEL-5 melanoma 60% | SK-MEL-28 melanoma 43.4%
active: HT29 colon -6.89% | UACC-62 melanoma -19.8% | LOX IMVI melanoma -46.9%

CN1CCN(C(=O)[C@]23CCC(C)(C)C[C@@H]2C2=CC[C@@H]4[C@@]5(C)Cc6c([nH]c7ccccc67)C(C)(C)[C@@H]5CC[C@@]4(C)[C@]2(C)CC3)CC1
inactive: HCT-15 colon 81.5% | HT29 colon 71.3% | SNB-19 CNS 91.8% | U251 CNS 78.3% | PC-3 prostate 64.8% | SK-MEL-5 melanoma 94% | UACC-62 melanoma 95.9% | LOX IMVI melanoma 77.4% | SK-MEL-28 melanoma 89.6%

CC(C)(C)CC(C)(C)Nc1c(-c2ccc(-c3ccccc3)cc2)nc2cnccn12
inactive: HCT-15 colon 84.5% | HT29 colon 30.5% | SNB-19 CNS 94.3% | U251 CNS 59.7% | PC-3 prostate 65.4% | SK-MEL-5 melanoma 101% | LOX IMVI melanoma 97.2% | SK-MEL-28 melanoma 100%

COc1ccc(/C(C)=C(\c2ccc(Cl)cc2)c2ccc(OCCN(C)C)cc2)cc1F
active: HT29 colon 8.32% | LOX IMVI melanoma -44.6%
inactive: HCT-15 colon 16.4% | SNB-19 CNS 80% | U251 CNS 46% | PC-3 prostate 51.2% | SK-MEL-5 melanoma 55% | UACC-62 melanoma 42.3% | SK-MEL-28 melanoma 30.9%

Cl.[Pt].[c-]1ccccc1-c1ccccn1.c1ccc(P(c2ccccc2)C([PH+](c2ccccc2)c2ccccc2)[PH+](c2ccccc2)c2ccccc2)cc1
active: HCT-15 colon 7.95% | PC-3 prostate 9.46% | SK-MEL-5 melanoma -87.3%
inactive: HT29 colon 10.4% | SNB-19 CNS 27.6% | U251 CNS 10.7% | UACC-62 melanoma 16.8% | LOX IMVI melanoma 12.1% | SK-MEL-28 melanoma 34%

CCNCCNc1cc(C2CCCC2)c(C#N)c2nc3ccccc3n12
active: HT29 colon -9.9% | U251 CNS -19.1% | SK-MEL-5 melanoma -56.7% | UACC-62 melanoma -81.4% | LOX IMVI melanoma -79% | SK-MEL-28 melanoma -63.8%
inactive: HCT-15 colon 26.8% | SNB-19 CNS 36.8% | PC-3 prostate 39.6%
